From PubChem BioAssay (NCATS) come the findings set out here.

Records with an inconclusive call do not appear. The source made the active and inactive calls. The call rests on the fitted dose curve; in most records, active means well fitted activation curve with a large enough effect; inconclusive means small, poorly fitted or top-dose-only effect; inactive means flat fitted curve, though single readings scatter.

The experiment in a line: Primary redox qHTS assay for identification of artifact compounds. (AID 1845223). The settings on record: Amplex Red/HRP redox cycling with DTT, fluorescence; series mostly up to 53.8 µM; redox activity (% of DA3003): at the top concentration. An excerpt:
PI: Alexander Tropsha Ph.D.
UNC Eshelman School of Pharmacy
University of North Carolina, Chapel Hill, North Carolina
Hits from high-throughput screening (HTS) of chemical libraries are often false positives due to their interference with the assay detection technology. In response to this problem, we generated the largest publicly available library of chemical liabilities and developed a free webtool to predict HTS artifacts, both of which are described herein. More specifically, we generated, curated, and integrated HTS datasets for thiol reactivity, redox activity, and luciferase (firefly and nano) activity. Using these curated datasets, we developed and validated several Quantitative Structure-Interference Relationship (QSIR) models to predict nuisance behavior. […] These models were employed for virtual profiling of the National Center for Advancing Translational Science's (NCATS) in-house library, and 256 compounds for each assay were selected for the experimental validation of nuisance behavior. The BA for these external predictions ranged from 58 to 78% for compounds within the applicability domains of the models. […] The models developed in this study, along with aggregation models previously developed by our group (SCAM Detective) were implemented in "Liability Predictor," an online tool which may be used as part of chemical library design or for triaging HTS hits. Both the models and the curated datasets are publicly available at https://liability.mml.unc.edu/.
SEQUENCE No. (e.g., 1, 2, 3, etc.); […] (e.g., Cells, Incubation, Reagent, etc.); VALUE; DESCRIPTION.
1; Reagent; 3 uL; Amplex Red and HRP mixture.
2; Compounds and control; 16 nL; Kalypsis pin tool (Wako USA) equipped with a 1536-well pin head. […]
6; Detection; Fluorescence, ViewLux microplate reader, 525 nm excitation, 598 nm emission.
NOTES (numbers refer to Sequence numbers above)
1. 3 uL of a mixture containing Amplex Red (25 uM final concentration) and horseradish peroxidase (HRP; 250 mU/mL final concentration) in assay buffer (HBSS) was dispensed into all wells of a 1536-well assay plate (solid-bottom black plate; Greiner Bio One, Monroe, NC).
2. A Wako Pin-tool (Wako Automation, Richmond, VA) was used to transfer 16 nL of compounds (consisting of 7-plates in qHTS format, final concentration range 18.3 nM to 114 uM) or control DA3003 (final concentration range 1.22 nM to 40 uM).
3. 15 min. incubation at room temperature protected from light.
4. 1 uL of DTT (prepared fresh; final concentration 250 uM) was dispensed for a final assay volume of 4 uL.
5. Plates were centrifuged (121xg, 15 seconds) and incubated for 30 minutes at room temperature protected from light.
6. Samples were read for fluorescence (Ex/Em = 525(20)/598(25) nm) on a ViewLux CCD imager (PerkinElmer). Data were normalized to DMSO (0% activity) and DA3003 (10 uM final concentration; 100% activity) and the resulting percent inhibition data were fitted to a 4-parameter Hill equation using NCATS in-house software.
For the molecule `CN1CCc2c(n(Cc3ccc(C(=O)NO)cc3)c3ccccc23)C1`, the “redox activity (% of DA3003)” value is 12.4% (inactive). For the molecule `NC(=O)c1noc([C@H](CCCC2CCCCC2)CC(=O)NO)n1`, the “redox activity (% of DA3003)” value is 1.64% (inactive).

With `COc1ccc(-c2nc3ccc(C4=NNC(=O)CC4C)cc3[nH]2)cc1` (stereo not given), the “redox activity (% of DA3003)” value is 1.64% (inactive).

Turning to `Cc1cc(-c2ncc(CC(=O)Nc3ccc(-c4cnccn4)cn3)cc2C)ccn1`, the “redox activity (% of DA3003)” value is -7.22% (inactive). As to `CCNC(=O)c1noc(-c2cc(C(C)C)c(O)cc2O)c1-c1ccc(CN2CCOCC2)cc1`, the “redox activity (% of DA3003)” value was -3.03% (inactive). `Clc1ccc(C2(c3ccc(-c4cn[nH]c4)cc3)CCNCC2)cc1`: the “redox activity (% of DA3003)” value was -3.71% (inactive). With `Cc1csc(-c2nnc(Nc3ccc(Oc4ncccc4-c4ccnc(N)n4)cc3)c3ccccc23)c1` the figure was -3.97% (inactive); with `CC[C@H](CC#N)OC(=O)N[C@@H](C)c1cccc(NC(=O)Nc2ccc(-c3cnco3)c(OC)c2)c1`, 3.21% (inactive); with `O[C@@H](COc1cccc2ncccc12)CN1CCN(C2c3ccccc3[C@@H]3[C@H](c4ccccc42)C3(F)F)CC1` (stereo not given in full), 13.2% (inactive). Turning to `Cc1nc(C(=O)NCC(=O)O)c(O)c2ccc(Oc3ccccc3)cc12`, the “redox activity (% of DA3003)” value is 9.38% (inactive). On to `C[C@H](c1ccc(F)cc1CCCC(=O)O)N(c1cc(F)ccc1F)S(=O)(=O)c1ccc(Cl)cc1`, for which the “redox activity (% of DA3003)” value is 11.6% (inactive). For the molecule `COc1ccc(-c2cc3nccn3c(Nc3ncccc3C(N)=O)n2)cc1OC`, the “redox activity (% of DA3003)” value is 11.3% (inactive). Consider `COC(=O)N1CCN(Cc2cccc(NC(=O)Nc3ccc(C)nc3)c2F)CC1`, for which the “redox activity (% of DA3003)” value was 12.1% (inactive). Take `CCC(=O)N1CCN(c2ccc(-n3c(=O)ccc4cnc5ccc(-c6cnc7ccccc7c6)cc5c43)cc2C(F)(F)F)CC1`: the redox activity (% of DA3003) is -10.4% [at 11.5 µM] (inactive).

For the molecule `CN(C)c1ccc(-c2nc3ncc(Cl)c(N4CCN(CC(=O)Nc5nccs5)CC4)c3[nH]2)cc1`, the “redox activity (% of DA3003)” value was 4.64% [at 25.6 µM] (inactive). As for `Cc1cnc(Nc2cccc(CN3CCOCC3)c2)nc1Nc1cccc(S(=O)(=O)NC(C)(C)C)c1`, the figure is -0.069% (inactive); as for `CC1=C(C(=O)Nc2cc3cn[nH]c3cc2F)C(c2ccc(C(F)(F)F)cc2)CC(=O)N1` (stereo not given), 2.81% (inactive); as for `Cc1cnc(CNC(=O)c2c(=O)c3ccc(N4CCCN(C)CC4)nc3n3c2sc2ccccc23)cn1`, -5.5% [at 11.5 µM] (inactive). With `N#Cc1ccc(Oc2ccc3c(c2)COB3O)cc1`, the “redox activity (% of DA3003)” value was -2.27% (inactive).

Regarding `CS(=O)(=O)c1ccc(C2=C(c3ccccc3)C(=O)OC2)cc1`, the “redox activity (% of DA3003)” value was -4.77% (inactive). With `CCN(CCO)CCCOc1ccc2c(Nc3cc(CC(=O)Nc4cccc(F)c4)[nH]n3)ncnc2c1`, the “redox activity (% of DA3003)” value is -1.03% (inactive).

Take `Cc1ccccc1C(=O)c1ccc(Nc2ccc(Br)cc2N)cc1Cl`: the “redox activity (% of DA3003)” value was -4.42% (inactive).

For `CC(C)(OCc1nn(Cc2ccccc2)c2ccccc12)C(=O)O`, the “redox activity (% of DA3003)” value is 4.55% (inactive). Consider `CC(=O)Nc1cccc(-n2c(=O)n(C3CC3)c(=O)c3c(Nc4ccc(I)cc4F)n(C)c(=O)c(C)c32)c1`, for which the “redox activity (% of DA3003)” value is -10.3% (inactive). Take `O=C(Nc1ccc(OC(F)(F)F)cc1)c1sccc1NCc1ccnc2ccccc12`: the “redox activity (% of DA3003)” value is -0.255% (inactive). As to `c1cc(OCCN2CCCCC2)cc(-c2n[nH]c3ccc(-c4ncn[nH]4)cc23)c1`, the “redox activity (% of DA3003)” value was -0.503% (inactive). Consider `c1ccc(-c2oc3ncnc(NC[C@@H]4CCCO4)c3c2-c2ccccc2)cc1`, for which the “redox activity (% of DA3003)” value is 4.96% (inactive).

In the case of `O=c1[nH]nc(OCCCc2ccc(Cl)cc2)c(NCc2cccnc2)c1Br`, the “redox activity (% of DA3003)” value is 0.167% (inactive).

With `Cc1cc(C(C)Nc2ccccc2)c2nc(N3CCOCC3)cc(=O)n2c1` (stereo not given), the “redox activity (% of DA3003)” value was 14.4% (inactive).

Take `Cn1c(=O)c(-c2c(Cl)cccc2Cl)cc2cnc(Nc3cccc(C(=O)O)c3)nc21`: the “redox activity (% of DA3003)” value was -5.2% (inactive). Turning to `c1ccc(CNc2nc(N3CCOc4ccccc43)nc3c2CCCC3)cc1`, the “redox activity (% of DA3003)” value was -0.174% (inactive).

For the molecule `C[C@@H](N)c1ccc(C(=O)Nc2ccnc3[nH]ccc23)cc1`, the “redox activity (% of DA3003)” value was -8.95% (inactive).

Regarding `C[C@@H](NC(=O)c1ncnc(N)c1Cl)c1ncc(C(=O)Nc2cc(C(F)(F)F)c(Cl)cn2)s1`, the “redox activity (% of DA3003)” value is 7.83% (inactive). Consider `CNC(=O)c1c(-c2ccc(F)cc2)oc2cc(N(CCO)S(C)(=O)=O)c(C3CC3)cc12`, for which the “redox activity (% of DA3003)” value is -0.613% (inactive). `O=C(Nc1cccc(C(F)(F)F)c1)Nc1cc(S(=O)(=O)NC2CC2)ccc1-c1ccsc1`: the “redox activity (% of DA3003)” value is -7.01% (inactive). Regarding `CC1(C)CC(=O)c2c(C(F)(F)F)nn(-c3ccc(C(N)=O)c(NC4CCC(O)CC4)c3)c2C1` (stereo not given), the “redox activity (% of DA3003)” value is 15.8% (inactive). Turning to `CC(C)CNc1ccnc(NCc2csc(-c3ccccc3)n2)n1`, the “redox activity (% of DA3003)” value was -6.5% (inactive).

Turning to `NC(=O)c1ccc(N(C(N)=O)c2c(F)cccc2F)nc1-c1ccc(F)cc1F`, the “redox activity (% of DA3003)” value was -9.26% (inactive). As for `CCN1CCN(c2ccc(Nc3cc(N(C)C(=O)Nc4c(Cl)c(OC)cc(OC)c4Cl)ncn3)cc2)CC1`, the figure is -5.71% (inactive); as for `CCc1cccc(CC)c1NC(=O)N1Cc2[nH]nc(NC(=O)c3ccc(N4CCN(C)CC4)cc3)c2C1`, -2.01% (inactive).
